# Experimental data taken from PubChem BioAssay (EPA / NIEHS).
# Values joined by “and” are separate entries in the source; they are usually repeats but may differ in a detail not shown here. Identical values can stand only once. Records with an inconclusive call do not appear. Active and inactive are the calls of the source. The calls were made as follows: active = hit-call score of the fitted dose curve at least 0.9, where 1 is the maximum; inconclusive = response in the unintended direction; inactive = score below 0.9.
# Experiments:
# [1] = target: Sodium channel protein type 1 subunit alpha (Rattus norvegicus) (UniProt P04774); test: NVS_IC_rNaCh_site2: NovaScreen (NVS) Ion Channel Assay for rat Sodium Channel, Site 2 (NaCh) (AID 2283322);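 also: hit means loss of radioligand binding signal relative to DMSO so AC50 marks displacement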
# Outline: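 Initial duplicate single-point testing at 25 uM, followed by concentration-response runs for actives. Binding of radioligand to rat forebrain membranes quantified after 1 h via filter-based radiodetection.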
# [2] = target: human Peripheral-type Benzodiazepine Receptor (PBR), TSPO (gene 706) (UniProt P30536); test: NVS_MP_hPBR: NovaScreen (NVS) Membrane Protein Assay for human Peripheral-type Benzodiazepine Receptor (PBR) (AID 2283331);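 also: hits reduce radioligand binding relative to DMSO baseline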
# Chain of human Peripheral-type Benzodiazepine Receptor (PBR), TSPO (gene 706) (P30536 whole entry, looked up): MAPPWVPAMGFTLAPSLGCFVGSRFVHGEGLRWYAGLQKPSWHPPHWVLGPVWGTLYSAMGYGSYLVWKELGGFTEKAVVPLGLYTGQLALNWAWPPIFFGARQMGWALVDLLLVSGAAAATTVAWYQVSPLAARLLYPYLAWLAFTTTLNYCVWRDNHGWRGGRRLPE
# Outline: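 Cell-free binding to human colonic membrane preparations measured by filter-based scintillation counting after 1 h. Compounds first run at 25 uM in duplicate, then concentration series for actives; signal loss against DMSO baseline.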
# [3] = target: rat Peripheral-type Benzodiazepine Receptor (PBR), Tspo (gene 24230) (UniProt P16257); test: NVS_MP_rPBR: NovaScreen (NVS) Membrane Protein Assay for rat Peripheral-type Benzodiazepine Receptor (PBR) (AID 2283335)
# Chain of rat Peripheral-type Benzodiazepine Receptor (PBR), Tspo (gene 24230) (P16257 whole entry, looked up): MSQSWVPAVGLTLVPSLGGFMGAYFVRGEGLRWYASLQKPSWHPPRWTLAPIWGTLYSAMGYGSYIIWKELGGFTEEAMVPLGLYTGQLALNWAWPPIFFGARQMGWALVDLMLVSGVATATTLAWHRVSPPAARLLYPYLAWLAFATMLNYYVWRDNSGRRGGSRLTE
# Outline: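 Single-concentration duplicate screening at 25 uM preceded concentration-series retesting of actives. Binding of a specific radioligand to rat kidney membrane PBR was read by filtration radiodetection after 1 h, with plate-wise positive and negative controls.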
# [4] = NVS_IC_rCaBTZCHL: NovaScreen (NVS) Ion Channel Assay for Calcium Channel, Type L, Benzothiazepine Site (CaBTZCHL) (AID 2283337)
# Outline: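 Rat cortical membrane preparation, cell-free. Radioligand displaced by test chemical; 1.5 h incubation; filtration, scintillation count. DMSO = negative control/baseline. Primary: duplicate, 25 uM; secondary: concentration series.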
# [5] = target: rat Neonicotinoid receptor (NNR), Chrna7 (gene 25302) (UniProt Q05941); test: NVS_LGIC_rNNR_BungSens: NovaScreen (NVS) Ligand-Gated Ion Channel Assay for rat Neonicotinoid receptor (NNR) (AID 2283315)
# Outline: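 Rat cortical membrane preparation incubated 2.5 h with tritiated or iodinated radioligand and test chemical. Bound radioactivity was filtered and counted by scintillation, and displacement was analysed against DMSO.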
# [6] = target: bovine Estrogen Receptor (ER), ESR1 (gene 407238) (UniProt P49884); test: NVS_NR_bER: NovaScreen (NVS) Nuclear Receptor Binding Assay for bovine Estrogen Receptor (ER) (AID 2283345);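 also: actives lower the bound radioligand count which means they displace the ER ligand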
# Chain of bovine Estrogen Receptor (ER), ESR1 (gene 407238) (P49884 whole entry, looked up): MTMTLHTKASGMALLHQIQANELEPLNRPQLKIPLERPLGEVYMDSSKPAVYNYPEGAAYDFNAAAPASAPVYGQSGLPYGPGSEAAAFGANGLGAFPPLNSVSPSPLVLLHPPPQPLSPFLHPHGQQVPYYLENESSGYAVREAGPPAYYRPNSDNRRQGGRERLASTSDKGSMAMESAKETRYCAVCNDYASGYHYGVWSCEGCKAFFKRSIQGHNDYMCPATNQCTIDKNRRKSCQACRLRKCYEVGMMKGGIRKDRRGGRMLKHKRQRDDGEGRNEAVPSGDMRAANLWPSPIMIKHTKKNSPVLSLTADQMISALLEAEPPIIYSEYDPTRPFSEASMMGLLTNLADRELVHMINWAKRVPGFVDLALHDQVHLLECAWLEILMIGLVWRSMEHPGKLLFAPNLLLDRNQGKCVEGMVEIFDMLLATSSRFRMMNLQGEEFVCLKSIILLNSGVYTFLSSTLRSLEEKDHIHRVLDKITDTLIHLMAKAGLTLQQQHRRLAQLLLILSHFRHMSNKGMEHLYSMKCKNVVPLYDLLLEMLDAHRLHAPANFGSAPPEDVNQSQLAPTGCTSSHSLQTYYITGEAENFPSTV
# Outline: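 Displacement of a radioligand from estrogen receptor in bovine uterine membrane preparations; scintillation signal taken at 18 hours, DMSO as baseline. Single-concentration duplicates (25 uM) preceded concentration-response follow-up of actives.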
# [7] = target: rat Thyrotropin Releasing Hormone Receptor (TRH), Trhr (gene 25570) (UniProt Q01717); test: NVS_GPCR_rTRH: NovaScreen (NVS) G Protein-Coupled Receptor Assay for rat Thyrotropin Releasing Hormone Receptor (TRH) (AID 2283329);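 also: hit means lower bound tracer signal versus DMSO baseline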
# Chain of rat Thyrotropin Releasing Hormone Receptor (TRH), Trhr (gene 25570) (Q01717 whole entry, looked up): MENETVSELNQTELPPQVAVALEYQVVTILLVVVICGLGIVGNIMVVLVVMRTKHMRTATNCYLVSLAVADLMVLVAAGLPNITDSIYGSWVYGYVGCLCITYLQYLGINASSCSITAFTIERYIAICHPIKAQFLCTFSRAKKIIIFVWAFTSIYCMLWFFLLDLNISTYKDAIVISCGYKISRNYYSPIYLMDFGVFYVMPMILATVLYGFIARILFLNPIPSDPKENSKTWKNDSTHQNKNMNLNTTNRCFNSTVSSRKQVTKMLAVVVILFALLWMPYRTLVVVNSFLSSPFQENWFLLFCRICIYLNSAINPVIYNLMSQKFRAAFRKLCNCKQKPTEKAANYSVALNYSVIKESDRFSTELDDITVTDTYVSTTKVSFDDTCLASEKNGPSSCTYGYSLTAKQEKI
# Outline: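 Competitive radioligand binding on rat forebrain membrane preparations, with filtration and scintillation readout after 4 h. Primary testing in duplicate at 25 uM; actives confirmed in concentration-response. DMSO defined baseline.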
# [8] = NVS_IC_rCaDHPRCh_L: NovaScreen (NVS) Ion Channel Assay for rat Calcium Channel, Type L, Dihydropyridine Site (CaDHPRCh_L) (AID 2283320)
# Outline: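 Rat cortex membrane preparation; dihydropyridine-site radioligand displacement read 1 h post-dose by filtration and scintillation. Primary single-point screen 25 uM in duplicate, then concentration series to 50 uM maximum; DMSO as negative control.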
# [9] = target: Voltage-gated inwardly rectifying potassium channel KCNH2 (Homo sapiens) (UniProt Q12809); test: NVS_IC_hKhERGCh: NovaScreen (NVS) Ion Channel Assay for human Potassium Channel ERG (KhERGCh) (AID 2283333)
# Chain of Voltage-gated inwardly rectifying potassium channel KCNH2 (Homo sapiens) (Q12809 whole entry, looked up): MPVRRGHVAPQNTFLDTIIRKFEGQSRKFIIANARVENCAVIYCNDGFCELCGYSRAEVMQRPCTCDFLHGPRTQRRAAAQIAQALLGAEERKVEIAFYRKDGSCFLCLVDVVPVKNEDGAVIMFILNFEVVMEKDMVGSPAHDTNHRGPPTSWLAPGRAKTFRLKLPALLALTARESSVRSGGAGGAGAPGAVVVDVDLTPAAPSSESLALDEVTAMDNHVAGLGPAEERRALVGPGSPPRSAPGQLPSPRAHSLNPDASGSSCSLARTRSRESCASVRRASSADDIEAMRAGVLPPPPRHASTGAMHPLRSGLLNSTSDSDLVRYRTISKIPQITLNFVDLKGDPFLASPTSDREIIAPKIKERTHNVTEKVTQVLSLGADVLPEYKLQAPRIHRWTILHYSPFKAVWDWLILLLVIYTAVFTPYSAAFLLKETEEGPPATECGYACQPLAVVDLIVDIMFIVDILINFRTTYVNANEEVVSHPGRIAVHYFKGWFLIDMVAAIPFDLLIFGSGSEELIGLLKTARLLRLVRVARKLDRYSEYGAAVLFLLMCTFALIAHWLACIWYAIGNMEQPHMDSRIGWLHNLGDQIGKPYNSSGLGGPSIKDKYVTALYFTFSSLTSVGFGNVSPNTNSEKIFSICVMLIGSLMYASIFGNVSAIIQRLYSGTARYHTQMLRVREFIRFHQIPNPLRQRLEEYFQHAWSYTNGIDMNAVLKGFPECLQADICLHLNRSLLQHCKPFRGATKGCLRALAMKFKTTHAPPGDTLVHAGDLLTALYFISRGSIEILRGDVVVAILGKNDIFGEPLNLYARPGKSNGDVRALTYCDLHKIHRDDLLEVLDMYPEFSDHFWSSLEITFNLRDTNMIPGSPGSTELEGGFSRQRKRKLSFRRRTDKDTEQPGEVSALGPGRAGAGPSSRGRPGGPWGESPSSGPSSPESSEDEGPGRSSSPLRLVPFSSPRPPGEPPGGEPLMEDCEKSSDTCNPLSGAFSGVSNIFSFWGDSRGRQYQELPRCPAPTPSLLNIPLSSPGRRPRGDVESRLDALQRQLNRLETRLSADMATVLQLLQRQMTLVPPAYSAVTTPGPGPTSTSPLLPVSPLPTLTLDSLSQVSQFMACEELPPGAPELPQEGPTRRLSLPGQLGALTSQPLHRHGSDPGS
# Outline: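 Membranes from CHO cells expressing human ERG; displacement of radioligand measured by filtration and scintillation after 0.75 h. Single-concentration duplicate screen at 25 uM, then concentration-response for actives; DMSO baseline.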
# [10] = target: bovine Gamma-Aminobutyric Acid Type A Receptor Agonist (GABAR Agonist), GABRA1 (gene 780973) (UniProt P08219); test: NVS_LGIC_bGABAR_Agonist: NovaScreen (NVS) Ligand-Gated Ion Channel Assay for bovine Gamma-Aminobutyric Acid Type A Receptor Agonist (GABAR Agonist) (AID 2283338)
# Chain of bovine Gamma-Aminobutyric Acid Type A Receptor Agonist (GABAR Agonist), GABRA1 (gene 780973) (P08219 whole entry, looked up): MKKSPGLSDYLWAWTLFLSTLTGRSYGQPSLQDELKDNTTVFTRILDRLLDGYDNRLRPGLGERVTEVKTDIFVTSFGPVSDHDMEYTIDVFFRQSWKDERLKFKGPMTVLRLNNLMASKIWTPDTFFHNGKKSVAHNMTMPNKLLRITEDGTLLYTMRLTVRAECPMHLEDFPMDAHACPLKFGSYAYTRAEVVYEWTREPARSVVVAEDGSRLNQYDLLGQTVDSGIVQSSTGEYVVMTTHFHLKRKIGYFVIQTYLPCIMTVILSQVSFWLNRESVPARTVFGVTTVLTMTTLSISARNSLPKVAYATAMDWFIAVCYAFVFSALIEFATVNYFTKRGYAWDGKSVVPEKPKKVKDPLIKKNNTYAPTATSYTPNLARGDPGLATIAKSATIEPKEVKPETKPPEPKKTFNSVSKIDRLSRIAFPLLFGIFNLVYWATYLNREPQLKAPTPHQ
# Outline: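 Radioligand binding to bovine cerebellar membranes in agonist format, read by filter-based scintillation counting after 1 h. Primary screen in duplicate at 25 uM, with actives followed in concentration series. Gain of signal versus DMSO.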
# [11] = target: rat Glutamate, MK-801 Agonist Site (GluNMDA_MK801), Grin1 (gene 24408) (UniProt P35439); test: NVS_LGIC_rGluNMDA_MK801_Agonist: NovaScreen (NVS) Ligand-Gated Ion Channel Assay for rat Glutamate, MK-801 Agonist Site (GluNMDA_MK801) (AID 2283340)
# Outline: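 Rat forebrain membrane preparation; MK-801-site radioligand binding read by filtration and scintillation after 1.5 h. Single-point 25 uM duplicate screen, followed by singleton concentration series to 50 uM max; DMSO baseline.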
# [12] = tested on: guinea pig Histamine Receptor (H2), gene 100729734; test: NVS_GPCR_gH2: NovaScreen (NVS) G Protein-Coupled Receptor Assay for guinea pig Histamine Receptor (H2) (AID 2283342)
# Outline: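 Guinea pig striatal membrane preparation with specific radioligand; bound counts measured by filtration and scintillation 1 h post-dosing, DMSO as baseline. Chemicals passing a 25 uM duplicate screen were titrated to a 50 uM maximum.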
# NCBI gene 24521 = test: NVS_IC_rKATPCh: NovaScreen (NVS) Ion Channel Assay for rat Potassium Channel, ATP-Sensitive (KATPCh) (AID 2283319)
# Outline: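 Primary duplicate screen at 25 uM, then singleton concentration series to 50 uM maximum, in a rat cortex membrane radioligand displacement assay. Binding measured by filtration and scintillation 2 h post-dose; DMSO baseline.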
# [13] = target: rat Gamma-Aminobutyric Acid Type A Receptor, Non-Selective (GABAR-NonSelective), Gabra1 (gene 29705) (UniProt P62813); test: NVS_LGIC_rGABAR_NonSelective: NovaScreen (NVS) Ligand-Gated Ion Channel Assay for rat Gamma-Aminobutyric Acid Type A Receptor, Non-Selective (GABAR-NonSelective) (AID 2283326)
# Outline: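 Compounds were first screened in duplicate at 25 uM, with actives run as singleton concentration series (max 50 uM). Binding of a radioligand to rat whole-brain GABA-A preparation was measured by filtration and scintillation counting after 1 h, DMSO baseline.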
# NCBI gene 100848466 = test: NVS_NR_bPR: NovaScreen (NVS) Nuclear Receptor Binding Assay for bovine Progextron Receptor (PR) (AID 2283343);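 also: actives lower bound radioligand signal below DMSO meaning displacement of the label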
# Outline: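 Competitive radioligand binding with membranes from bovine uterus, scintillation read-out at 18 h post-dose. Compounds first tested in duplicate at 25 uM, then actives in concentration series; loss-of-signal relative to DMSO.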
# [14] = target: rat Opioid Receptor, Non-selective Binding, Oprm1 (gene 25601) (UniProt P33535); test: NVS_GPCR_rOpiate_NonSelective: NovaScreen (NVS) G Protein-Coupled Receptor Assay for rat Opioid Receptor, Non-selective Binding (AID 2283318)
# Chain of rat Opioid Receptor, Non-selective Binding, Oprm1 (gene 25601) (P33535 whole entry, looked up): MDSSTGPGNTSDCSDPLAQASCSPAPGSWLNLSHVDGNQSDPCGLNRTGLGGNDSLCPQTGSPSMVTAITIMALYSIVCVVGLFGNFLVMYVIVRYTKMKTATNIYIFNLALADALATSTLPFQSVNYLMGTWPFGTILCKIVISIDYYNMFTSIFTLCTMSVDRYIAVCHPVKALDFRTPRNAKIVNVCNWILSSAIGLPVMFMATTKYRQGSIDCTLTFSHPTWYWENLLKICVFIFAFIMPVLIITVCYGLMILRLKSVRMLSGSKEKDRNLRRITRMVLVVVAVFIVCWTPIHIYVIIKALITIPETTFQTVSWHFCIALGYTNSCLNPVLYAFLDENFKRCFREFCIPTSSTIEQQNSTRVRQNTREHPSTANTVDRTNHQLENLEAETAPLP
# Outline: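 Filter-based radioligand displacement using rat forebrain membrane preparations, measured 1.5 h post-dosing. Single-concentration duplicate screen at 25 uM, follow-up in concentration series; activity taken as signal loss relative to DMSO.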
# [15] = target: human Androgen Receptor (AR), AR (gene 367) (UniProt P10275); test: NVS_NR_hAR: NovaScreen (NVS) Nuclear Receptor Binding Assay for human Androgen Receptor (AR) (AID 2283332)
# Chain of human Androgen Receptor (AR), AR (gene 367) (P10275 whole entry, looked up): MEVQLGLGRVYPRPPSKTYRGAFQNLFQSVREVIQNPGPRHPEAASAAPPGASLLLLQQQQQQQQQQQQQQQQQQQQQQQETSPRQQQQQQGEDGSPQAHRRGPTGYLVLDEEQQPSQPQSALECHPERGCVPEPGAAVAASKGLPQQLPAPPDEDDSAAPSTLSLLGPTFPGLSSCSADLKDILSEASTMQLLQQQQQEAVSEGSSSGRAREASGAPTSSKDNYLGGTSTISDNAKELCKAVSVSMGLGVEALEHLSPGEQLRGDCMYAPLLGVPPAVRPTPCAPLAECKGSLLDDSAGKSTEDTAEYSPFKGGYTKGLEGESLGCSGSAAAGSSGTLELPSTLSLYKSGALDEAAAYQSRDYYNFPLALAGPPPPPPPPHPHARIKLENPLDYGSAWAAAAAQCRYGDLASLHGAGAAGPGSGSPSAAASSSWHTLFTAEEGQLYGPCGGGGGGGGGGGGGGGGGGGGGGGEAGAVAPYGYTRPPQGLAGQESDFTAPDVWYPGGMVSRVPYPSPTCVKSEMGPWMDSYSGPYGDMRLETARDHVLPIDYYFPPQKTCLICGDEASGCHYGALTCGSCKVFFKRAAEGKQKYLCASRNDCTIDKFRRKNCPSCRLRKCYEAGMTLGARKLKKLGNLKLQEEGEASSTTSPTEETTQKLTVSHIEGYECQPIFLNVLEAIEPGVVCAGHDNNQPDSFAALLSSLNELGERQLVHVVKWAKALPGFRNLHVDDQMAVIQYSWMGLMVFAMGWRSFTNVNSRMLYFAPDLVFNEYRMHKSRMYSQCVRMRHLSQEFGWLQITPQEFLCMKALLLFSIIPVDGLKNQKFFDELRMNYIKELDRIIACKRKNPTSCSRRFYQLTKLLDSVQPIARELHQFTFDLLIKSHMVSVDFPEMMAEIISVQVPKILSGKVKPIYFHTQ
# Outline: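 Radioligand competitive binding, scintillation read-out, in cell-free extract from LnCAP, measured 20 h after dosing. Screened first in duplicate at 25 uM, then concentration series for actives; activity fitted against DMSO.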
# [16] = target: human Serotonin, 5-Hydroxytryptamine Receptor 3 (5HT3), HTR3A (gene 3359) (UniProt P46098); test: NVS_LGIC_h5HT3: NovaScreen (NVS) Ligand-Gated Ion Channel Assay for human Serotonin, 5-Hydroxytryptamine Receptor 3 (5HT3) (AID 2283325)
# Chain of human Serotonin, 5-Hydroxytryptamine Receptor 3 (5HT3), HTR3A (gene 3359) (P46098 whole entry, looked up): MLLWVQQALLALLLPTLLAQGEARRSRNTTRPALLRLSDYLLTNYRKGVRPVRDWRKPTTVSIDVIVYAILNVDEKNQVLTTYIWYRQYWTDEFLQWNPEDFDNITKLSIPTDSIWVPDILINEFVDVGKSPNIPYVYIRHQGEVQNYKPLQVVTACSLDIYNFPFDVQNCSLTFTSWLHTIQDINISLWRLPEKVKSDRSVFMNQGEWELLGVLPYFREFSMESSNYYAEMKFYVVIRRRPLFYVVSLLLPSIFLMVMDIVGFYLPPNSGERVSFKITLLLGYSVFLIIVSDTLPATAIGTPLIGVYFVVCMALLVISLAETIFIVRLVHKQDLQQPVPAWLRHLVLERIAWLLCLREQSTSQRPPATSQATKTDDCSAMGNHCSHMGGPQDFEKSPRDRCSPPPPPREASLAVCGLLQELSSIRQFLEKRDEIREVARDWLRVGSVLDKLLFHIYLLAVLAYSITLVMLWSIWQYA
# Outline: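 Initially tested at 25 uM in duplicate, then up to 50 uM in concentration-response for actives, compounds competed with a radioligand for HEK293-derived human 5-HT3 receptor. Bound counts were measured by filtration and scintillation at 1 h; loss of signal versus DMSO.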
structure (smiles),measurement,setting,value
CCCCCc1ccc(O)cc1,AC50,[1],1.07 µM (active)
same,AC50,[2],25 µM (active)
same,outcome,[3],inactive
CCCCCCCCCCCCCCCCCC[N+](C)(C)Cc1ccccc1,outcome,[1],inactive
same,outcome,[2],inactive
same,AC50,[3],12.5 µM (active)
same,outcome,[4],inactive
NC(=NCCCCCCN=C(N)/N=C(\N)Nc1ccc(Cl)cc1)/N=C(\N)Nc1ccc(Cl)cc1,AC50,[5],38.3 µM (active)
same,outcome,[1],inactive
same,AC50,[2],10.3 µM (active)
same,AC50,[4],8.58 µM (active)
same,outcome,[6],inactive
C=CC(=O)OCCN(CC)CC,outcome,[1],inactive
NCCN,outcome,[7],inactive
O=C(CCCN1CCC(O)(c2ccc(Cl)cc2)CC1)c1ccc(F)cc1,AC50,[8],3.15 µM (active)
same,AC50,[1],0.376 µM (active)
same,outcome,[9],inactive
same,AC50,[4],2.55 µM (active)
same,outcome,[10],inactive
same,outcome,[11],inactive
same,AC50,[12],1.65 µM (active)
CCCCCCC(C)(C)C(=O)O,outcome,[7],inactive
CCc1cccc(CC)c1N(COC)C(=O)CS(=O)(=O)O,outcome,[1],inactive
CCCCc1oc2ccccc2c1C(=O)c1cc(I)c(OCCN(CC)CC)c(I)c1,AC50,[8],0.772 µM (active)
same,AC50,[1],1.67 µM (active)
same,AC50,[2],5.22 µM (active)
same,AC50,[3],10.9 µM (active)
same,AC50,[4],1.81 µM (active)
same,AC50,[12],9.85 µM (active)
CN(C)c1ccc(C(=C2C=CC(=[N+](C)C)C=C2)c2ccccc2)cc1,AC50,[1],860 nM (active) and 5.04 µM (active)
same,AC50,[2],1.29 µM (active) and 1.63 µM (active)
same,AC50,[3],8.3 µM (active)
CCCCCCCCCCCCOS(=O)(=O)O,outcome,NCBI gene 24521,inactive
same,AC50,[13],5.96 µM (active)
same,AC50,NCBI gene 100848466,25.5 µM (active)
CCCCc1ccc2ccccc2c1S(=O)(=O)O,outcome,[7],inactive
Cc1ccc(S(=O)(=O)O)cc1,AC50,[7],0.167 µM (active)
CN(C)CCOC(c1ccccc1)c1ccccc1,AC50,[14],7 µM (active)
same,AC50,[1],3.25 µM (active)
same,AC50,[4],5.8 µM (active)
same,outcome,[10],inactive
same,outcome,[11],inactive
same,AC50,[12],4.71 µM (active)
CN(Cc1cnc2nc(N)nc(N)c2n1)c1ccc(C(=O)N[C@@H](CCC(=O)O)C(=O)O)cc1,outcome,[1],inactive
same,outcome,[2],inactive
same,outcome,[15],inactive
CCCCC(CC)C(=O)O (stereo unspecified),outcome,[16],inactive
CCCCCC(C)OC(=O)COc1ccc(Cl)c2cccnc12 (stereo unspecified),AC50,[2],4.96 µM (active)
CC(C)(c1ccc(Oc2ccc(N)cc2)cc1)c1ccc(Oc2ccc(N)cc2)cc1,AC50,[15],9 µM (active)
CC(C)[C@@H]1CC[C@@H](C)C[C@H]1O,AC50,[15],13.1 µM (active)
C=CC(C)(CCC=C(C)C)OC(C)=O (stereo unspecified),outcome,[4],inactive
